# Only some compounds are listed: those with a hit (about 1.1% of all), similar ones and a draw of the others.
# Y pestis TopoI: blocks Yersinia pestis topoisomerase I activity | 0.064% of 360,000 active | activity, % at 10 µM | Y. pestis Topo-I cleavage product accumulation, plate reader; in the data active = activity above about 50%, passing the limit was not always enough
# FadD28 FP inh: blocks FadD28 binding to the bisubstrate probe; fluorescence polarization; inhibition, % at 12.5 µM; 0.22% of 360,000 active; in the data active = inhibition above about 8.5%, passing the limit was not always enough
# PfHsp40 yeast: restores yeast growth despite PfHsp40 toxicity | AID 504582 | S. cerevisiae expressing PfHsp40, growth rescue, ATP luminescence | 0.68% of 340,000 active | growth rescue, % at 12.5 µM; in the data active = growth rescue above about 28%, passing the limit was not always enough;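 note: yeast W303a lacking pdr1 and pdr3 grown in galactose medium; growth measured after three days at 30 °C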
# Mtb BioA inh: inhibitors of Mycobacterium tuberculosis BioA enzyme; purified M. tuberculosis BioA enzyme, plate reader; inhibition, % at 9.99 µM; 0.096% of 360,000 active; AID 602481; in the data active = inhibition above about 40%
# PrP UTR inh: inhibition of PrP 5' UTR reporter expression. cell-based PrP 5' UTR mRNA reporter, plate reader. inhibition, % (test concentration not listed). 0.35% of 340,000 active. AID 488862; in the data active = inhibition above about 52%; note: 0 = median of the neutral control wells
# The depositor's hits bear a star; x = no result shown; ! = not active in a repeat.
SMILES,Y pestis TopoI,FadD28 FP inh,PfHsp40 yeast,Mtb BioA inh,PrP UTR inh
O=C(Nc1cccc(Cl)c1)N1CCc2ccccc2C1,4,-1,44*,0,-52
CCOC(=O)c1cnc(-n2nc(C)cc2C)nc1NCCc1ccccc1,4,-5,65*,3,-12
Cc1cccc(CSc2nnnn2-c2ccccc2)c1,12,-2,33*,x,-2
C[C@H]1CN([C@@H](C)CO)C(=O)c2cc(-c3ccncc3)cnc2O[C@@H]1CN(C)C(=O)Cc1cccnc1,x,x,x,1,x
C#CCSc1nnc(-c2c[nH]c3ccccc23)n1C,-5,1,-2,-4,-12
Cn1c(-c2c(N)n(C3CCCC3)c3nc4ccccc4nc23)nc2ccccc21,-16,-2,490*,-2,-25
CCN(CC)c1nc(-c2ccccn2)nc(-c2ccccc2)c1C#N,27,-3,71*,x,-51
Cc1ccc(C)c(C(=O)CN2C(=O)NC3(CCc4ccccc43)C2=O)c1 (configuration not stated),12,-8,1,0,-28
Cc1ccc(S(=O)(=O)Nc2ccc3c(c2)C(=O)N([C@H](C)CO)C[C@H](C)[C@H](CN(C)S(=O)(=O)c2c(C)noc2C)O3)cc1,x,x,x,1,x
CCN1/C(=C/C=C/c2oc3ccc(-c4ccccc4)cc3[n+]2CC)Oc2ccc(-c3ccccc3)cc21,12,95*,129*,-201,11
CCc1oc2ccccc2c1C(=O)c1cc(Br)c(O)c(Br)c1,-2,-5,259*!,4,-11
O=C(NC(Cc1ccccc1)C(=O)O)C1CCN(S(=O)(=O)c2ccccc2C(F)(F)F)CC1 (configuration not stated),-2,11*,1,6,-10
O=C(c1cccc([N+](=O)[O-])c1)N1CCN(c2cccc(Cl)c2)CC1,19,-2,0,x,-40
Cc1cccc(C(=O)NC(=S)NNC(=O)c2ccccc2Cl)c1,-1,-1,64*,x,-11
CC(C)CC#Cc1ccc2c(c1)O[C@@H](CN(C)C(=O)CC1CC1)[C@@H](C)CN([C@H](C)CO)S2(=O)=O,x,x,x,3,x
COc1ccccc1NC(=O)N(C)C[C@@H]1OCc2cn(nn2)CCCC(=O)N([C@H](C)CO)C[C@@H]1C,x,x,x,0,x
O=C(N/N=C/c1c(O)n(-c2ccccc2Cl)c(=O)c2ccccc12)c1cccnc1,2,7,98*,x,0
Cc1ccc(NC(=O)Cn2cc(C(=O)C3CC3)c3ccccc32)c(C)c1,76*,-1,0,-1,-3
O=C1NC(=O)/C(=C/c2cccc3ccccc23)S1,0,-9,11,2,-7
Cc1cccc(CS(=O)(=O)c2nnc([C@H](Cc3ccccc3)NC(=O)OC(C)(C)C)o2)c1,3,-3,373*,-1,x
Cc1ccc(O)c(-c2cc(-c3ccccc3C)[nH]n2)c1,2,-3,322*,0,-44
O=C(N/N=C/c1sc2ccccc2c1O)c1ccccc1,-4,-1,-2,-6,-34
Cc1cc(Nc2ccccc2)nn1C(=O)c1ccccc1,-4,-5,239*,4,-19
COc1ccc(CNC(=O)N(C)C[C@@H]2OCc3ccccc3-c3ccccc3C(=O)N([C@@H](C)CO)C[C@@H]2C)cc1,x,x,x,0,x
COc1ccc(/C=C/C(=O)NC(=S)NNC(=O)c2c(-c3ccccc3)noc2C)cc1,2,-2,-1,0,-19
SMILES,Y pestis TopoI,FadD28 FP inh,PfHsp40 yeast,Mtb BioA inh,PrP UTR inh
C[C@@H]1CN([C@H](C)CO)C(=O)c2cc(-c3ccccc3F)cnc2O[C@H]1CN(C)C(=O)C1CCOCC1,x,x,x,3,x
COc1ccc(NC(=O)N[C@@H]2CC[C@@H](CC(=O)NC3CCC3)O[C@@H]2CO)cc1,x,x,x,-2,x
Cc1noc(C)c1S(=O)(=O)Nc1ccc2c(c1)C(=O)N([C@@H](C)CO)C[C@H](C)[C@H](CN(C)C(=O)Nc1ccccc1)O2,x,x,x,-2,x
CCOC(=O)c1ccc(NC(=O)Cn2ncc(Cl)c(Cl)c2=O)cc1,9,-1,34*,x,-31
CCCNC(=O)C[C@@H]1CC[C@@H]2[C@H](COc3ccc(NC(=O)c4ccccc4)cc3C(=O)N2C)O1,x,x,x,0,x
CC(C)C(=O)NC(c1cccc([N+](=O)[O-])c1)c1ccc2cccnc2c1O (configuration not stated),9,-5,228*,-1,22
O=C(NCc1ccc(F)cc1)[C@@H]1[C@@H](CO)[C@@H]2Cn3c(cccc3=O)[C@H]1N2CC1CCCC1,x,x,x,0,x
CCCc1ccc(Oc2cn[nH]c2-c2ccc(O)cc2O)cc1,-6,-4,181*,1,-7
Cc1noc(C)c1NC(=O)N(C)C[C@@H]1OCCCC[C@H](C)Oc2ccc(N(C)C)cc2C(=O)N([C@@H](C)CO)C[C@@H]1C,x,x,x,0,x
C[C@H]1CN([C@@H](C)CO)C(=O)Cc2cc(NC(=O)Nc3ccccc3)ccc2O[C@@H]1CN(C)C(=O)NC1CCCCC1,x,x,x,-4,x
O=C(O)c1nc2ccccc2nc1C(=O)O,1,-3,0,0,-46
Cc1ccc(C(=O)Nc2nc(-c3ccccn3)cs2)s1,-13,-4,59*,1,10
Cc1cccc(C(=O)CC(=O)c2cc(Cl)ccc2O)c1,-8,-5,82*,2,-13
CCN1CCN(Cc2ccc(NC(=O)c3ccc(C)c(NC(=O)C(=O)c4c[nH]c5ccccc45)c3)cc2C(F)(F)F)CC1,-3,55*!,-1,0,35
Cc1cc(/C=N/n2cnnc2)c(C)n1-c1ccc(OCc2ccc(F)cc2)cc1,18,-4,103*,-2,-30
O=C(NCC1(c2ccccc2)CCCC1)C1(c2ccccc2)CCCC1,68*,-3,3,x,-28
O=C(NCC[C@H]1CC[C@H](NS(=O)(=O)c2cccc(Cl)c2)[C@@H](CO)O1)c1cnccn1,x,x,x,-2,x
CN(C)CCOc1ccc(-c2c(-c3ccsc3)sc3ccccc23)cc1,-12,-9,91*,-2,-8
O=C(NCc1cccs1)C1CCN(S(=O)(=O)c2cccs2)CC1,0,0,-1,-1,-1
O=c1c2ccccc2nc(-c2ccc([N+](=O)[O-])cc2)n1O,-13,-3,30*,x,-12
O=C1c2cc(Br)ccc2N(Cc2ccc(Br)cc2)S(=O)(=O)C1c1cc(Cl)c(Cl)cc1[N+](=O)[O-] (configuration not stated),-3,30*,143*,-2,-6
COc1ccc(NC(=O)Nc2ccc3c(c2)C(=O)N([C@@H](C)CO)C[C@@H](C)[C@@H](CN(C)Cc2ccc(-c4ccccc4)cc2)O3)cc1,x,x,x,-1,x
O=C(C[C@H]1CC[C@H]2[C@@H](COC[C@@H](O)CN2C(=O)c2ccccc2)O1)NCCCN1CCOCC1,x,x,x,-1,x
COc1ccccc1CNC(=O)C[C@H]1C[C@H]2c3cc(NS(C)(=O)=O)ccc3O[C@H]2[C@@H](CO)O1,x,x,x,1,x
CCC(=O)Nc1ccc(SC#N)cc1C,-7,-4,91*,x,-10
O=C(c1cccc(F)c1)N1CCN(C2CCCCC2)CC1,-11,-2,54*,0,-49
Cc1ccc(O)c(NC(=O)C2CC(c3c(F)cccc3Cl)=NO2)c1 (configuration not stated),4,-6,36*,-2,-48
Cc1ccc(NC(=O)CN2C(=O)S/C(=C/c3ccc(O)c([N+](=O)[O-])c3)C2=O)cc1C,-7,31*,0,x,-17

# Bioassay records deposited in PubChem BioAssay by Broad Institute.
